Assay results as given in paper PMC7862700, “An all-to-all approach to the identification of sequence-specific readers for epigenetic DNA modifications on cytosine”.

Key:
Assay in all cases: DAPPL (digital affinity profiling via proximity ligation, sequencing); 10 mM Tris-HCl pH 7.5, 50 mM NaCl, 1 mM DTT, 4% glycerol, room temperature, 30 min; GST-TFs on glutathione beads, 16-mer random dsDNA library, 0.1% formaldehyde crosslink after washing; high values mean tight binding
FLI1 = biological target: T1, FLI1 (Homo sapiens, UniProt Q01543 1-452); conditions: protein: recombinant; tags: N-terminal GST; dsDNA, one strand shown
T1 sequence: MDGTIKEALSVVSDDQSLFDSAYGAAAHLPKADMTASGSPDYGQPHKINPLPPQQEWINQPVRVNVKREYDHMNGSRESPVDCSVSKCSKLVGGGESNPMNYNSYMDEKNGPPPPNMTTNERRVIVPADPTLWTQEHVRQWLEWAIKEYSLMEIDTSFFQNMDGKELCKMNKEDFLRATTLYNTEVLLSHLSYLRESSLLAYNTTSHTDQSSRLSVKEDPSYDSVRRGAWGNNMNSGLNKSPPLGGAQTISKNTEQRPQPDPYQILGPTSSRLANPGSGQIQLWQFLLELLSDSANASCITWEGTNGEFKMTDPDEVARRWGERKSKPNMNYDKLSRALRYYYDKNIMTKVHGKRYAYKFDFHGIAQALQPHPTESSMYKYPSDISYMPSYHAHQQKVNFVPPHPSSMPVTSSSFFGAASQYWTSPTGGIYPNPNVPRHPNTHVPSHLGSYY
Procedure, shortened: (§1)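 Binding signal is each hexamer's read frequency for a factor divided by its frequency in the tag-only sample. The factors were GST-fused human transcription factors from yeast, captured on glutathione beads, DNA-barcoded and pooled with that sample. Pools were incubated with 200 nmole of a random double-stranded 16-mer DNA library in Tris/NaCl/DTT/glycerol buffer at room temperature for 30 min, then washed, crosslinked with 0.1% formaldehyde, proximity-ligated with BsaI/T4 ligase (1 h, 37 °C), PCR-amplified and sequenced on an Illumina NextSeq500.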

ELK1 = biological target: T2, ELK1 (Homo sapiens, UniProt P19419 1-428); conditions: protein: recombinant; tags: N-terminal GST; dsDNA, one strand shown
T2 sequence: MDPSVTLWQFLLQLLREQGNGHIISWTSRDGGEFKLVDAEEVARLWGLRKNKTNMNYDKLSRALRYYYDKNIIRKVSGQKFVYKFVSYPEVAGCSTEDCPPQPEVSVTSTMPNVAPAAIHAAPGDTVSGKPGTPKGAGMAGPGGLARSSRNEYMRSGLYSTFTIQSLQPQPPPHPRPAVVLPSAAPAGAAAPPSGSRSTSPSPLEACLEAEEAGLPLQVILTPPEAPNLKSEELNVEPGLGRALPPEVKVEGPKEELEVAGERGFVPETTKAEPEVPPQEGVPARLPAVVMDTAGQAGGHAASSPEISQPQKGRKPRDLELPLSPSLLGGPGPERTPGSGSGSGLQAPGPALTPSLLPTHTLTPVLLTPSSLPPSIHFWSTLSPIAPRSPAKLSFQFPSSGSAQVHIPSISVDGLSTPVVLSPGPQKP
Procedure, shortened: as §1

GABPA = biological target: T3, GABPA (Homo sapiens, UniProt Q06546 1-454); conditions: protein: recombinant; tags: N-terminal GST; dsDNA, one strand shown
T3 sequence: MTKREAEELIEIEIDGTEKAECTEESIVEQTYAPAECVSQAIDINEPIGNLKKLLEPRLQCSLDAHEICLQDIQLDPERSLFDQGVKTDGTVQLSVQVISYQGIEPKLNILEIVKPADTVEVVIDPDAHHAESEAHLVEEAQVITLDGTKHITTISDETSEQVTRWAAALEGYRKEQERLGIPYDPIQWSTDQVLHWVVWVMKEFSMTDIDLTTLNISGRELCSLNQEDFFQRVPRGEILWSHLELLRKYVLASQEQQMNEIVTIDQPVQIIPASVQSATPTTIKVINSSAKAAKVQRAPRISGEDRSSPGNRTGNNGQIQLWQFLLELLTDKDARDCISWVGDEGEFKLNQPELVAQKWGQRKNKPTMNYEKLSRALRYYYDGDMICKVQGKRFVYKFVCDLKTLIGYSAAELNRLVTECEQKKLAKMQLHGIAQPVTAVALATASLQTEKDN
Procedure, shortened: as §1

ERG = biological target: T4, ERG (Homo sapiens, UniProt P11308 1-479); conditions: protein: recombinant; tags: N-terminal GST; dsDNA, one strand shown
T4 sequence: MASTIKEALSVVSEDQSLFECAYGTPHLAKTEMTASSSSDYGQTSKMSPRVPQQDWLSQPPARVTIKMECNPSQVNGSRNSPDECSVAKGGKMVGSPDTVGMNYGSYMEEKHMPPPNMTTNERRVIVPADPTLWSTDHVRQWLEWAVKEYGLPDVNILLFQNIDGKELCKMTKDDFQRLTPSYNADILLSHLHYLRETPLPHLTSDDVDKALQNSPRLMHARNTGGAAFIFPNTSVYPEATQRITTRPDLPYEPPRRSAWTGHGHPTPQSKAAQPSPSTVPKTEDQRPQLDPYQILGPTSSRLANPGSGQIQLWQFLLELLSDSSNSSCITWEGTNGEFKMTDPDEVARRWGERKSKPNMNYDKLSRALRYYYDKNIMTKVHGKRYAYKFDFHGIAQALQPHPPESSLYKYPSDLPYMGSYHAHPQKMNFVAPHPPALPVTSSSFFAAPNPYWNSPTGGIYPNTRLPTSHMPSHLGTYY
Procedure, shortened: as §1

ELF1 = ELF1 (Homo sapiens, UniProt P32519 1-619); conditions: protein: recombinant; tags: N-terminal GST; dsDNA, one strand shown
Procedure, shortened: as §1

EHF = biological target: T5, EHF (Homo sapiens, UniProt Q9NZC4 1-300); conditions: protein: recombinant; tags: N-terminal GST; dsDNA, one strand shown
T5 sequence: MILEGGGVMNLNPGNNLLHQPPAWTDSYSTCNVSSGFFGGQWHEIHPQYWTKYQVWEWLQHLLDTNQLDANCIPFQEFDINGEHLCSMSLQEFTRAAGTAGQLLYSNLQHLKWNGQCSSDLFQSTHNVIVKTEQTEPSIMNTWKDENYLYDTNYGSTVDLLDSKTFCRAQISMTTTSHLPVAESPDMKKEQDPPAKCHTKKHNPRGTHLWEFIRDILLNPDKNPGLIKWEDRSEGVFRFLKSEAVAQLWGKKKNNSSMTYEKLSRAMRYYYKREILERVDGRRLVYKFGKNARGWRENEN
Procedure, shortened: as §1

SPI1 = SPI1 (Homo sapiens, UniProt P17947 1-270); conditions: protein: recombinant; tags: N-terminal GST; dsDNA, one strand shown
Procedure, shortened: as §1

SPIB = SPIB (Homo sapiens, UniProt Q01892 1-262); conditions: protein: recombinant; tags: N-terminal GST; dsDNA, one strand shown
Procedure, shortened: as §1

ELK3 = biological target: T6, ELK3 (Homo sapiens, UniProt P41970 1-407); conditions: protein: recombinant; tags: N-terminal GST; dsDNA, one strand shown
T6 sequence: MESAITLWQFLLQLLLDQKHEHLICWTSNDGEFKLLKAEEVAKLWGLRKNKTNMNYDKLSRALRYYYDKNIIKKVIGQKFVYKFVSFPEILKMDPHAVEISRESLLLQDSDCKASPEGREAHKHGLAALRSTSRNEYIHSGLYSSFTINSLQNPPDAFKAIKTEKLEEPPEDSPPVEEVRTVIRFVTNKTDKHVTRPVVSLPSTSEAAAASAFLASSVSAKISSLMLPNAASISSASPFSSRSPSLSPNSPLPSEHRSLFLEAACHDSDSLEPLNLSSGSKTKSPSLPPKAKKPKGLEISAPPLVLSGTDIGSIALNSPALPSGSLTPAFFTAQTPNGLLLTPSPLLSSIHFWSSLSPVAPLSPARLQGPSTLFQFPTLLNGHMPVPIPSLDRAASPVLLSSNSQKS
Procedure, shortened: as §1

FEV = biological target: T7, FEV (Homo sapiens, UniProt Q99581 1-238); conditions: protein: recombinant; tags: N-terminal GST; dsDNA, one strand shown
T7 sequence: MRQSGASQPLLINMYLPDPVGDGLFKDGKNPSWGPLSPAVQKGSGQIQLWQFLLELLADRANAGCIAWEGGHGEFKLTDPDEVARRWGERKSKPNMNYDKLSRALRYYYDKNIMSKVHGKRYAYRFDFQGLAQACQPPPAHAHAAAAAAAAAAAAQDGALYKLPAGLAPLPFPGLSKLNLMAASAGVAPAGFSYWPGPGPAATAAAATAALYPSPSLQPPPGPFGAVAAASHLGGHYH
Procedure, shortened: as §1

ETV5 = ETV5 (Homo sapiens, UniProt P41161 1-510); conditions: protein: recombinant; tags: N-terminal GST; dsDNA, one strand shown
Procedure, shortened: as §1

HSF1 = HSF1 (Homo sapiens, UniProt Q00613 1-529); conditions: protein: recombinant; tags: N-terminal GST; chain copies: 3; dsDNA, one strand shown
Procedure, shortened: as §1

SPIC = biological target: T8, SPIC (Homo sapiens, UniProt Q8N5J4 1-248); conditions: protein: recombinant; tags: N-terminal GST; dsDNA, one strand shown
T8 sequence: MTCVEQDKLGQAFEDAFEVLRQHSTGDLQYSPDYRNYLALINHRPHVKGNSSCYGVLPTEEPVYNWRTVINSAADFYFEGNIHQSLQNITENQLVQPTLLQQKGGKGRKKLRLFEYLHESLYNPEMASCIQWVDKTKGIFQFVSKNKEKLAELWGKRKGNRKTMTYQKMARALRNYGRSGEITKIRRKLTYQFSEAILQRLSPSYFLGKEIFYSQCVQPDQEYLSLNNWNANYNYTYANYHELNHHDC
Procedure, shortened: as §1

ELF4 = ELF4 (Homo sapiens, UniProt Q99607 1-663); conditions: protein: recombinant; tags: N-terminal GST; dsDNA, one strand shown
Procedure, shortened: as §1

ELK4 = biological target: T9, ELK4 (Homo sapiens, UniProt P28324-2 1-405); conditions: protein: recombinant; tags: N-terminal GST; dsDNA, one strand shown
T9 sequence: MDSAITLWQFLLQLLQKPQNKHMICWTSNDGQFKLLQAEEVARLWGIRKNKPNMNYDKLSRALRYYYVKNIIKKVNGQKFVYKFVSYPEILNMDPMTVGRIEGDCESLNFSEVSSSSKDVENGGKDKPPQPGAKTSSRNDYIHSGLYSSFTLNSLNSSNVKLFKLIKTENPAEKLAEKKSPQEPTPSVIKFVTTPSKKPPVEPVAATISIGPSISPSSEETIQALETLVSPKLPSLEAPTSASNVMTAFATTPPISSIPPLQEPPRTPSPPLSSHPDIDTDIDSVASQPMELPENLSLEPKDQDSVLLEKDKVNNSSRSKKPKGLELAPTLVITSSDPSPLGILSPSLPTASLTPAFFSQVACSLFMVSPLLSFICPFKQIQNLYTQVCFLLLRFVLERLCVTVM
Procedure, shortened: as §1

ETV2 = biological target: T10, ETV2 (Homo sapiens, UniProt O00321 1-342); conditions: protein: recombinant; tags: N-terminal GST; dsDNA, one strand shown
T10 sequence: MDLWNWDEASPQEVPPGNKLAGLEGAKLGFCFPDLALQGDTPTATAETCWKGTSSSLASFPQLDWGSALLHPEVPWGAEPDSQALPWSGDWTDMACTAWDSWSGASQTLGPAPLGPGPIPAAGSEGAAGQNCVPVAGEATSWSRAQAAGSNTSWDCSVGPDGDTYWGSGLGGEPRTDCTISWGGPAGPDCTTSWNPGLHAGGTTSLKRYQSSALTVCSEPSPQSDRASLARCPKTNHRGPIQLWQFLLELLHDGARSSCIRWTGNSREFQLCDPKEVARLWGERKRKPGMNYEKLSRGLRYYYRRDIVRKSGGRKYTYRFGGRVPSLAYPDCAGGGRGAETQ
Procedure, shortened: as §1

ELF3 = biological target: T11, ELF3 (Homo sapiens, UniProt P78545 1-371); conditions: protein: recombinant; tags: N-terminal GST; dsDNA, one strand shown
T11 sequence: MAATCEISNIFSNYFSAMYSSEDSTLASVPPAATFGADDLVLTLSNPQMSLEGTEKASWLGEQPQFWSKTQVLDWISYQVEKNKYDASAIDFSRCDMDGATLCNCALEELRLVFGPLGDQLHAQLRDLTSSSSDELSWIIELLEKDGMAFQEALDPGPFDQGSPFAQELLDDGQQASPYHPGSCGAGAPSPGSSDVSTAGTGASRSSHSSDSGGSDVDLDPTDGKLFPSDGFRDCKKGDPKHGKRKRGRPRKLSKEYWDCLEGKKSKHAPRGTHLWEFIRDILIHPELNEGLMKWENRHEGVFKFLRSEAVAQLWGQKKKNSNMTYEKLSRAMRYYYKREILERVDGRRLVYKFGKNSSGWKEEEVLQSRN
Procedure, shortened: as §1

CRX = CRX (Homo sapiens, UniProt O43186 1-299); conditions: protein: recombinant; tags: N-terminal GST; dsDNA, one strand shown
Procedure, shortened: as §1

ETV1 = ETV1 (Homo sapiens, UniProt P50549 1-477); conditions: protein: recombinant; tags: N-terminal GST; dsDNA, one strand shown
Procedure, shortened: as §1

Sequence of CRX (O43186 whole entry): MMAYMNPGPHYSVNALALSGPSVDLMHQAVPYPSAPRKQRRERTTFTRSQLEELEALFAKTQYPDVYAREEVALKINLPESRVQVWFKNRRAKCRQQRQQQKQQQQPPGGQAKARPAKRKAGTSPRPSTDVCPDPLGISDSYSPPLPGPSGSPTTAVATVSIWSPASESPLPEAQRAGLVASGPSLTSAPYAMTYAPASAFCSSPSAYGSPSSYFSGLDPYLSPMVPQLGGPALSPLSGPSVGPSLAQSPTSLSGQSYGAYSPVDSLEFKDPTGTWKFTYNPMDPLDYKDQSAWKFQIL
Sequence of ETV5 (P41161 whole entry): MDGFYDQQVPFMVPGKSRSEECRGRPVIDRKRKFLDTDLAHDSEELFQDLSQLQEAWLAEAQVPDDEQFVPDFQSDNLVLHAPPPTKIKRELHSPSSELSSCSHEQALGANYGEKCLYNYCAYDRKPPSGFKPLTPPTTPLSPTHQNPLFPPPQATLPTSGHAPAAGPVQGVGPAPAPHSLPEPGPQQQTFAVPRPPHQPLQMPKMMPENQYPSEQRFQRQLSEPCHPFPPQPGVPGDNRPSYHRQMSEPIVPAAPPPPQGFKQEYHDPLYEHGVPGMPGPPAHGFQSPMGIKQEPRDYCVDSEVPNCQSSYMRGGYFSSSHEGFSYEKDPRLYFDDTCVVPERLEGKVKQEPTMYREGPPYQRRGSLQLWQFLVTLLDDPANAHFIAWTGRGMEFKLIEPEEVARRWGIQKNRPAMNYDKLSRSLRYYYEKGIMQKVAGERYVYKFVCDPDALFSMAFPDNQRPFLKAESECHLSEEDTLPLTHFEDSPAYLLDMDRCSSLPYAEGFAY
Sequence of SPIB (Q01892 whole entry): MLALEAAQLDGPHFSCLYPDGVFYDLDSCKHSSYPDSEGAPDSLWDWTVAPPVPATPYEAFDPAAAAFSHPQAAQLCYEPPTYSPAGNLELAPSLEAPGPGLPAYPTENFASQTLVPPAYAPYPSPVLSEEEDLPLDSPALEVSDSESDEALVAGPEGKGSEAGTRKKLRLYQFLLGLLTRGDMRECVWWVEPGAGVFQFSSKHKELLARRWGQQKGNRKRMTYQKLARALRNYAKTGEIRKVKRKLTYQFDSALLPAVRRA
Sequence of ELF1 (P32519 whole entry): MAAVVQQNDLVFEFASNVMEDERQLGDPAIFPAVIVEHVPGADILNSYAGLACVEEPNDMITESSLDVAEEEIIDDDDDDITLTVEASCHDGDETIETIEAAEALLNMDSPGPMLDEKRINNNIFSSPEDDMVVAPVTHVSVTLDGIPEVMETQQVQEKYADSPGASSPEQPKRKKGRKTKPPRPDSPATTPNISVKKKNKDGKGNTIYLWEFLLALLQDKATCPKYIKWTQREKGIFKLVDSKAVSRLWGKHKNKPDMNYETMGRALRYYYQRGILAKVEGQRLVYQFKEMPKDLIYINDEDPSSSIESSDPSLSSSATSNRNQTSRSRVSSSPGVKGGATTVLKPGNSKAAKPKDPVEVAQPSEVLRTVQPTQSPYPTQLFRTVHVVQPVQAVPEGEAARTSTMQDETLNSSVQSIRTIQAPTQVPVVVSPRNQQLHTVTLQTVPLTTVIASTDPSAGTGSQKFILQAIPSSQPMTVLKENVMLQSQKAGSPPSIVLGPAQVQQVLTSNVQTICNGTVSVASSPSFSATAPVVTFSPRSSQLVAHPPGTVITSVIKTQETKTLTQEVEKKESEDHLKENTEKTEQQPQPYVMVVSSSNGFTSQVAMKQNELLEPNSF
Sequence of ELF4 (Q99607 whole entry): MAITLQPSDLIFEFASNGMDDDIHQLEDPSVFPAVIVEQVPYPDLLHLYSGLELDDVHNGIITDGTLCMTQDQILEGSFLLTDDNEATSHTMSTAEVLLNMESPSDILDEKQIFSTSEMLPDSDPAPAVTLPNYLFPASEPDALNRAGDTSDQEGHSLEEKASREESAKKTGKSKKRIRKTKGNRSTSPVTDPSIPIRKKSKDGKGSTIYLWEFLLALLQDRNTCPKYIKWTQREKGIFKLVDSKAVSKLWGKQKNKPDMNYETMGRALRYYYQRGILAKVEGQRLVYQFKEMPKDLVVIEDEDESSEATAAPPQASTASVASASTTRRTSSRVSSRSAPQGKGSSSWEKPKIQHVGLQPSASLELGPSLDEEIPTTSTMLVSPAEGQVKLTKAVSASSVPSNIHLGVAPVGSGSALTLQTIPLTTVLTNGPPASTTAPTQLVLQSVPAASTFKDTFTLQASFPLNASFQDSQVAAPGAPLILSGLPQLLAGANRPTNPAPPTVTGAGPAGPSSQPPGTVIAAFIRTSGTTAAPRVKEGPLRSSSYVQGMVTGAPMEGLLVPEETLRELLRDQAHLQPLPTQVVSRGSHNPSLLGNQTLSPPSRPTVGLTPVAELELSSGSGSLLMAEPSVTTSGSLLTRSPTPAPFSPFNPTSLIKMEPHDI
Sequence of HSF1 (Q00613 whole entry): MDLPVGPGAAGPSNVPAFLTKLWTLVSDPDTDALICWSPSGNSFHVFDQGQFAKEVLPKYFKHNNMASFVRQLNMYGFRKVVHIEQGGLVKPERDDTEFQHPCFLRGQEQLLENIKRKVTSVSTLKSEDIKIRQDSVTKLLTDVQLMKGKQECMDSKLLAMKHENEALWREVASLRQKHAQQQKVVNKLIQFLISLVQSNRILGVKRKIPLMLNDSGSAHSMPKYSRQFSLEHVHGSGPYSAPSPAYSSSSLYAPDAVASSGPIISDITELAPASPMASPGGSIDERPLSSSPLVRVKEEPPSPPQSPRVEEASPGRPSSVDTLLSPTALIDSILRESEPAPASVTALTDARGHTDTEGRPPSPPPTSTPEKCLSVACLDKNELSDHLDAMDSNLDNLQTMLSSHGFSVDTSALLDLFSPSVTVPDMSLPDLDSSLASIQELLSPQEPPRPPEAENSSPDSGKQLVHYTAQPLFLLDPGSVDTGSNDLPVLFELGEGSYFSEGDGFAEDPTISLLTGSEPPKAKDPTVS
Sequence of ETV1 (P50549 whole entry): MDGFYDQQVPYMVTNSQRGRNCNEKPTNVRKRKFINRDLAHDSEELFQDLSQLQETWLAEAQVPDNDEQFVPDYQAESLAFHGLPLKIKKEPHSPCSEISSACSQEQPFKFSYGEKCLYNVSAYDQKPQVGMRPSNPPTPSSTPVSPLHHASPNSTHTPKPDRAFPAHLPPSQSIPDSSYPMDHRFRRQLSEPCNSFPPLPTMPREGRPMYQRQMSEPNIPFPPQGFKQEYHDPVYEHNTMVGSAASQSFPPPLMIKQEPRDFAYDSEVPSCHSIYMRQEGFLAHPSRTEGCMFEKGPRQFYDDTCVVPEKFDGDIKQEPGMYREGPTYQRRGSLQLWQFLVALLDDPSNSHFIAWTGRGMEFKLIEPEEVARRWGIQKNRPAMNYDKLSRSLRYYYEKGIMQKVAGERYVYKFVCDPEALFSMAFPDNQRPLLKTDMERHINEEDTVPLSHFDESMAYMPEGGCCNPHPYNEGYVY

TGGAAT
binding signal (FLI1): 1.36 fold enrichment (6-mer frequency, TF over GST control) | binding signal (ELK1): 1.21 fold enrichment (6-mer frequency, TF over GST control) | binding signal (GABPA): 1.3 fold enrichment (6-mer frequency, TF over GST control) | binding signal (ERG): 1.25 fold enrichment (6-mer frequency, TF over GST control) | binding signal (ELF1): 1.22 fold enrichment (6-mer frequency, TF over GST control) | binding signal (EHF): 1.19 fold enrichment (6-mer frequency, TF over GST control) | binding signal (SPI1): 1.25 fold enrichment (6-mer frequency, TF over GST control) | binding signal (SPIB): 1.21 fold enrichment (6-mer frequency, TF over GST control) | binding signal (ELK3): 1.25 fold enrichment (6-mer frequency, TF over GST control) | binding signal (FEV): 1.21 fold enrichment (6-mer frequency, TF over GST control) | binding signal (ETV5): 1.22 fold enrichment (6-mer frequency, TF over GST control) | binding signal (HSF1): 2.63 fold enrichment (6-mer frequency, TF over GST control) | binding signal (SPIC): 1.22 fold enrichment (6-mer frequency, TF over GST control) | binding signal (ELF4): 1.14 fold enrichment (6-mer frequency, TF over GST control) | binding signal (ELK4): 1.21 fold enrichment (6-mer frequency, TF over GST control) | binding signal (ETV2): 1.47 fold enrichment (6-mer frequency, TF over GST control) | binding signal (ELF3): 1.21 fold enrichment (6-mer frequency, TF over GST control) | binding signal (CRX): 1.77 fold enrichment (6-mer frequency, TF over GST control) | binding signal (ETV1): 1.24 fold enrichment (6-mer frequency, TF over GST control)
